Experimental findings from PubChem BioAssay (NCI) are described below.

Compounds without any hit were thinned out: in the full panel of roughly 83,000, 20% have a hit.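 Results are percent growth after 48 hours of single-concentration exposure. 100 means growth as in untreated cells, lower positive values show inhibition; negative values down to -100 show cell death.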 A number with no mark means an inactive call. The source made the active and inactive calls. How the source made its calls: active means growth percent below 10; inactive means the rest.

Some test systems named below: HCT-15 colon; HT29 colon; SNB-75 CNS; SNB-19 CNS; U251 CNS; PC-3 prostate; SK-MEL-5 melanoma; UACC-62 melanoma; LOX IMVI melanoma; SK-MEL-28 melanoma; SK-MEL-2 melanoma; EKVX NSCLC; SN12C renal; UO-31 renal; TK-10 renal; ACHN renal; CAKI-1 renal; A498 renal; CCRF-CEM leukemia; MOLT-4 leukemia.
Common to all, as to assay: NCI-60 one-dose screen, 48 h (100 = growth as untreated, 0 = no growth, -100 = all killed)
Holding throughout (conditions): 10 µM unless noted

As to `CCCCNCCCCCNc1cc(OC)cc2cccnc12`, the growth is 88.2% in the test on HCT-15 colon; 96% with HT29 colon; 74.1% with SNB-75 CNS; 95.5% in the test with SNB-19 CNS; 91.8% in the test on U251 CNS; 77.8% in the test with PC-3 prostate. In addition, the growth with SK-MEL-5 melanoma is 94.3%; in the test on UACC-62 melanoma, 83.2%; in the test with LOX IMVI melanoma, 105%; in the test on SK-MEL-28 melanoma it was 98.8%; with SK-MEL-2 melanoma, 106%; with EKVX NSCLC, 106%. Also, the growth in the test with SN12C renal is 97.6%; with UO-31 renal it was 63.1%; in the test with TK-10 renal, 100%; with ACHN renal, 100%; in the test with CAKI-1 renal, 114%; in the test with A498 renal, 87.9%. The results for the growth in the test with CCRF-CEM leukemia and with MOLT-4 leukemia were 106% and 100%, respectively.
As to `Cc1ccc2c(Cn3cc(CSc4nc5ccccc5o4)nn3)cc(=O)oc2c1`, the growth is 107% in the test with HCT-15 colon; 108% with HT29 colon; 105% in the test with SNB-75 CNS; 105% in the test on SNB-19 CNS; 113% with U251 CNS; 104% with PC-3 prostate. Further, the growth in the test on SK-MEL-5 melanoma is 98.8%; with UACC-62 melanoma, 104%; in the test with LOX IMVI melanoma, 96.9%; in the test with SK-MEL-28 melanoma, 110%; in the test with SK-MEL-2 melanoma, 106%; in the test on EKVX NSCLC, 92.1%. The growth was 102% in the test with SN12C renal; 91.1% in the test with UO-31 renal; 122% with TK-10 renal; 103% in the test with ACHN renal; 100% with CAKI-1 renal; 90% with A498 renal. Besides, the figures for the growth in the test on CCRF-CEM leukemia and with MOLT-4 leukemia were 93.4% and 108%, respectively.
With `Cc1[nH]c(C(=O)Nc2ccccc2OC2CCNCC2)c(Cl)c1Cl`, the growth in the test on HCT-15 colon is 20.2%; in the test on HT29 colon, -7.94% (active); in the test on SNB-75 CNS it was -28.9% (active); in the test with SNB-19 CNS it was 33.4%; in the test with U251 CNS it was -4.3% (active); with PC-3 prostate, 43.1%. For the same compound, the growth is -40.6% (active) in the test on SK-MEL-5 melanoma; -79.9% (active) in the test on UACC-62 melanoma; -88.3% (active) in the test on LOX IMVI melanoma; 18.9% with SK-MEL-28 melanoma; 24.2% in the test with SK-MEL-2 melanoma; 43% with EKVX NSCLC. Moreover, the growth in the test on SN12C renal was -53.2% (active); in the test on UO-31 renal, -75.8% (active); in the test with TK-10 renal it was -3.07% (active); in the test with ACHN renal, -19.2% (active); in the test on CAKI-1 renal, 1.32% (active); in the test on A498 renal, 67.6%. The growth with CCRF-CEM leukemia is 1.15% (active); with MOLT-4 leukemia it was 4.46% (active).
For the compound `COc1ccc(CNc2c3ccccc3nc3ccccc23)cc1`, the growth was 22% in the test with HCT-15 colon; 19.3% with HT29 colon; 61.8% in the test on SNB-75 CNS; 34% in the test with SNB-19 CNS; 36.5% in the test with U251 CNS; 34% in the test with PC-3 prostate. For the same compound, the growth is 62.2% with SK-MEL-5 melanoma; 55.8% with UACC-62 melanoma; 20.9% with LOX IMVI melanoma; 79.6% in the test on SK-MEL-28 melanoma; 60.1% with SK-MEL-2 melanoma; 49.7% in the test with EKVX NSCLC. Further, the growth with SN12C renal is 32.2%; in the test on UO-31 renal, 22.1%; in the test with TK-10 renal, 49.5%; in the test on ACHN renal, 18.8%; in the test with CAKI-1 renal it was 29.3%; in the test with A498 renal, 10%. The results for the growth with CCRF-CEM leukemia and with MOLT-4 leukemia were 39% and 9.38% (active), respectively.
As to `COc1ccc(OC)c(/C=N/Nc2ncnc3c2c(C)nn3C)c1`, the growth is 100% with HCT-15 colon; 88.3% in the test with HT29 colon; 104% with SNB-75 CNS; 98.3% with SNB-19 CNS; 96.6% with U251 CNS; 99.6% in the test with PC-3 prostate. For the same compound, the growth in the test on SK-MEL-5 melanoma was 98%; with UACC-62 melanoma, 93.5%; in the test with LOX IMVI melanoma it was 99.5%; with SK-MEL-28 melanoma, 98.8%; in the test on SK-MEL-2 melanoma it was 105%; in the test on EKVX NSCLC it was 94.8%. In addition, the growth was 91.4% in the test with SN12C renal; 82.9% in the test on UO-31 renal; 105% in the test with TK-10 renal; 105% in the test on ACHN renal; 98.7% in the test on CAKI-1 renal; 64.4% in the test with A498 renal. In addition, the results for the growth in the test on CCRF-CEM leukemia and in the test on MOLT-4 leukemia were 103% and 93.9%, respectively.
As for `O=C(Nc1cccc(-c2ccc(Cl)c(C(F)(F)F)c2)c1)C1CCN(Cc2cccc3cccnc23)CC1`, the growth in the test with HCT-15 colon was -83% (active); with HT29 colon it was -62.2% (active); in the test on SNB-75 CNS it was 40.3%; with SNB-19 CNS, 61.4%; in the test on U251 CNS, -82.4% (active); in the test on PC-3 prostate, 10.8%. Also, the growth is -93.4% (active) in the test on SK-MEL-5 melanoma; 25.9% in the test on UACC-62 melanoma; -98.2% (active) in the test on LOX IMVI melanoma; -67.6% (active) with SK-MEL-28 melanoma; 31.6% in the test with SK-MEL-2 melanoma; 34.6% in the test on EKVX NSCLC. In addition, the growth is 4.06% (active) in the test with SN12C renal; 2.47% (active) with UO-31 renal; 80.6% in the test on TK-10 renal; -90.6% (active) in the test on ACHN renal; -52.5% (active) with CAKI-1 renal; 58.7% with A498 renal. For the same compound, the growth was 4.08% (active) in the test with CCRF-CEM leukemia and -9.69% (active) with MOLT-4 leukemia.
For `CCCCCCCCCCCCCCCCCCOc1ccccc1CC(=O)OCC[N+](C)(C)C`, the growth in the test on HCT-15 colon was 57.5%; in the test on HT29 colon, 8.73% (active); in the test with SNB-75 CNS, -16.4% (active); in the test with SNB-19 CNS it was 29.9%; in the test on U251 CNS, -76.6% (active); with PC-3 prostate, 5.84% (active). Further, the growth in the test with SK-MEL-5 melanoma was 25.3%; in the test with UACC-62 melanoma, 18.6%; in the test with LOX IMVI melanoma it was 29.3%; with SK-MEL-28 melanoma, 64.8%; in the test on SK-MEL-2 melanoma, 64.8%; with EKVX NSCLC, 46.9%. Besides, the growth was 10% in the test with SN12C renal; 61.3% in the test with UO-31 renal; 18% with TK-10 renal; 55.8% with ACHN renal; 9.52% (active) with CAKI-1 renal; 45.1% with A498 renal. Besides, the growth in the test on CCRF-CEM leukemia was 5.24% (active); in the test on MOLT-4 leukemia, -7.37% (active).
With `Fc1cccc(Oc2ccc(Nc3ncnc4ccc(OCCCN5CCOCC5)cc34)cc2Cl)c1`, the growth with HCT-15 colon was 10.8%; in the test with HT29 colon it was 18.2%; with SNB-75 CNS it was 77.2%; in the test with SNB-19 CNS, 63.3%; in the test on U251 CNS, 47.4%; with PC-3 prostate it was 63.8%. The growth in the test with SK-MEL-5 melanoma is 32.3%; in the test with UACC-62 melanoma, 71.6%; in the test on LOX IMVI melanoma, 21.6%; with SK-MEL-28 melanoma it was 68.4%; with SK-MEL-2 melanoma, 93.3%; in the test with EKVX NSCLC, 20.7%. For the same compound, the growth was 82.9% in the test on SN12C renal; 30.4% with UO-31 renal; 26.4% with TK-10 renal; 32.3% in the test on ACHN renal; 30.4% in the test on CAKI-1 renal; -4.84% (active) in the test on A498 renal. The growth with CCRF-CEM leukemia is 58.8%; in the test with MOLT-4 leukemia it was 53.9%.
